In PubChem BioAssay (EPA / NIEHS):
Activity calls are given as the source filed them. The calls were made as follows: active = hit-call score of the fitted dose curve at least 0.9, where 1 is the maximum; inactive = score below 0.9.

Experiments:
[1] = biological target: CCAAT/enhancer-binding protein beta (Homo sapiens) (UniProt P17676); test: ATG_C_EBP_CIS: Attagene CIS-FACTORIAL HepG2 Assay for human CCAAT/Enhancer Binding Protein (C/EBP) beta (AID 2282927); details: HepG2 Attagene cis-factorial transcription factor reporter; actives raise or lower the signal
CCAAT/enhancer-binding protein beta (Homo sapiens), sequence (P17676 whole entry, looked up, the tested form may be a part): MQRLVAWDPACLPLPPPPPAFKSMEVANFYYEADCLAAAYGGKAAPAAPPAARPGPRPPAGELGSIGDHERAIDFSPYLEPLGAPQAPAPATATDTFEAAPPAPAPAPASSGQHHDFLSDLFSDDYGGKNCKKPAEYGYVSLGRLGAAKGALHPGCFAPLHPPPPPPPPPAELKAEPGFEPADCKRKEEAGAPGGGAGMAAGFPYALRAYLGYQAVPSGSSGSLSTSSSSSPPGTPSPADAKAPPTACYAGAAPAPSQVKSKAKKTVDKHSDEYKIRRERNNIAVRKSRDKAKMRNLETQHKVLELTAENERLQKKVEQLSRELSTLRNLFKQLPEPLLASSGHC
Procedure, shortened: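 Chemical-treated HepG2 cells (24 h) bearing cis-regulated reporter constructs were processed for total RNA, then reverse transcription, PCR amplification, fluorescent primer extension and fragment analysis; gain- and loss-of-signal were fitted against DMSO.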

[2] = ATG_CMV_CIS: Attagene CIS-FACTORIAL HepG2 Assay for human CMV (Internal Marker) (AID 2282928); details: HepG2 CMV promoter reporter, transcription factor profiling; actives raise or lower the signal;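 also: endpoint acts as a background internal control marker rather than a target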
Procedure, shortened: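 Bidirectional fits against DMSO are applied to reporter mRNA, read by RT-PCR with capillary electrophoresis, from HepG2 cells exposed 24 h. The endpoint serves as an internal CMV background marker within the cis-factorial reporter panel.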

[3] = ATG_DR4_LXR_CIS: Attagene CIS-FACTORIAL HepG2 Assay for human Liver X Receptor (LXR), DR4 submotif (AID 2282929); details: HepG2 Attagene DR4 cis-reporter, mRNA transcription; actives raise or lower the signal
Procedure, shortened: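 The endpoint is DR4-element-driven reporter transcripts after 24 h chemical exposure of transfected HepG2 cells. These were measured via RT-PCR and capillary electrophoresis, and gain or loss of signal was fitted relative to DMSO controls.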

[4] = ATG_AP_1_CIS: Attagene CIS-FACTORIAL HepG2 Assay for human Activator Protein 1 (AP-1) (AID 2282931); details: HepG2 Attagene cis-factorial AP-1 reporter mRNA; actives raise or lower the signal
Procedure, shortened: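 Readout is reporter transcript level from endogenous transcription factor activity, quantified by RT-PCR with fluorescent primer extension and capillary electrophoresis. Transiently transfected HepG2 cells, 24 h exposure. Curves fitted both directions versus DMSO.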

[5] = ATG_AP_2_CIS: Attagene CIS-FACTORIAL HepG2 Assay for human Activator Protein 2 (AP-2) (AID 2282932); details: HepG2 AP-2 cis-reporter, Attagene transcription factor profiling; actives raise or lower the signal
Procedure, shortened: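 Assay in transfected HepG2 with promoter-regulated reporters, 24 h incubation after dosing. Signal is reporter mRNA fluorescence (RT-PCR, capillary electrophoresis), analysed for both increases and decreases relative to DMSO controls.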

[6] = ATG_BRE_CIS: Attagene CIS-FACTORIAL HepG2 Assay for human Bone Morphogenetic Protein (BMP) Response Element (BRE) (AID 2282933); details: HepG2 BMP response element reporter, Attagene transcription factor profiling; actives raise or lower the signal
Procedure, shortened: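 Gain- or loss-of-signal was derived by bidirectional fitting against DMSO controls. The signal came from reporter mRNA, measured by RT-PCR and capillary electrophoresis, in HepG2 cells transiently carrying multiple reporter units and dosed for 24 h.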

[7] = biological target: Transcription factor E2F1 (Homo sapiens) (UniProt Q01094); test: ATG_E2F_CIS: Attagene CIS-FACTORIAL HepG2 Assay for human E2F Transcription Factor 1 (AID 2282935); details: HepG2 Attagene cis-reporter, E2F reporter RNA transcripts; actives raise or lower the signal
Transcription factor E2F1 (Homo sapiens), sequence (Q01094 whole entry, looked up): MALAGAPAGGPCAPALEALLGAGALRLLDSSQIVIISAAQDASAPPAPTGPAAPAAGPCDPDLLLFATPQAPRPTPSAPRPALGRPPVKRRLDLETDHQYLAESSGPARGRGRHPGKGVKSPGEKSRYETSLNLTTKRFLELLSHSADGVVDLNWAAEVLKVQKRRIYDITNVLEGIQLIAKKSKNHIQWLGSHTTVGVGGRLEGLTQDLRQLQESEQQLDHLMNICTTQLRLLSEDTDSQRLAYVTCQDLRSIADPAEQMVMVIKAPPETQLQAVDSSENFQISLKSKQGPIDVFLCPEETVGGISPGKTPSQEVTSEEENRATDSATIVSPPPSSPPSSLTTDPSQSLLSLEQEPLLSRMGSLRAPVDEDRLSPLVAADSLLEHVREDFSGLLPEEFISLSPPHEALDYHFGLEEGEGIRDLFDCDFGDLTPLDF
Procedure, shortened: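 In this cis-factorial format, endogenous factor activity drives transfected reporters in HepG2; transcripts collected at 24 h are quantified by fluorescence after RT-PCR and capillary separation.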

[8] = ATG_E_Box_CIS: Attagene CIS-FACTORIAL HepG2 Assay for human Enhancer Box (E-box) (AID 2282936); details: HepG2 E-box cis-reporter transcription, actives raise or lower the signal
Procedure, shortened: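 Measured 24 h post-dosing in HepG2 cells transfected with multiple cis-regulated reporter units, signal being reporter mRNA induction detected by fluorescent RT-PCR with capillary electrophoresis; gain or loss fitted against DMSO.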

[9] = ATG_M_61_CIS: Attagene CIS-FACTORIAL HepG2 Assay for M61 Transcription Factor (Internal Marker) (AID 2282937); details: HepG2 Attagene CIS-FACTORIAL M61 internal marker reporter; actives raise or lower the signal
Procedure, shortened: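 Readout is reporter mRNA by RT-PCR, fluorescent primer extension and capillary electrophoresis, with gain or loss fitted relative to DMSO. Transfected HepG2 cells carrying endogenous-TF-driven cis reporters were exposed to chemicals for 24 hours.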

[10] = ATG_EGR_CIS: Attagene CIS-FACTORIAL HepG2 Assay for human Early Growth Response 1 (EGR1) (AID 2282938); details: HepG2 Attagene CIS-FACTORIAL EGR reporter mRNA; actives raise or lower the signal
Procedure, shortened: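 After 24 h compound exposure, RNA from reporter-transfected HepG2 cells was reverse-transcribed, PCR-amplified, fluorescently labelled and resolved by capillary electrophoresis. EGR1 reporter transcript changes, up or down, were fitted against DMSO, reflecting endogenous transcription-factor activity.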

[11] = ATG_Ets_CIS: Attagene CIS-FACTORIAL HepG2 Assay for human Erythroblast Transformation Specific (ETS) (AID 2282941); details: HepG2 ETS cis-reporter transcription, actives raise or lower the signal
Procedure, shortened: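 Endogenous transcription factor activity read as reporter mRNA via RT-PCR and capillary electrophoresis, with gain or loss fitted bidirectionally against DMSO. Human HepG2 liver cells, transiently transfected CIS reporter constructs, 24 h exposure.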

[12] = ATG_GATA_CIS: Attagene CIS-FACTORIAL HepG2 Assay for human GATA Binding Protein (AID 2282944); details: HepG2 GATA cis-element reporter, Attagene multiplex mRNA; actives raise or lower the signal
Procedure, shortened: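 DMSO serves as negative control and baseline for bidirectional fitting of reporter mRNA changes. HepG2 cells bearing transiently transfected cis-promoter reporters were exposed 24 h; transcripts detected via RT-PCR and capillary electrophoresis.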

[13] = ATG_GLI_CIS: Attagene CIS-FACTORIAL HepG2 Assay for human Zinc Finger Protein GLI1 (AID 2282945); details: HepG2, Attagene cis-factorial reporter mRNA, GLI element; actives raise or lower the signal
Procedure, shortened: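 HepG2 cells transiently transfected with cis-promoter multiplexed reporter units report endogenous transcription factor activity. After 24 h chemical exposure, reporter mRNA was quantified by RT-PCR, 6-FAM labelling, HpaI digestion and capillary electrophoresis, with bidirectional fitting against DMSO.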

[14] = ATG_ISRE_CIS: Attagene CIS-FACTORIAL HepG2 Assay for human Interferon Regulatory Factor 1 (IRF1) binding to an Interferon-Stimulated Response Element (ISRE) (AID 2282948); details: HepG2 ISRE cis-reporter (Attagene), mRNA transcription readout; actives raise or lower the signal
Procedure, shortened: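 Endogenous transcription factor activity read as reporter transcript abundance via RT-PCR and capillary electrophoresis. HepG2 cells transiently transfected, 24 h chemical exposure. Gain or loss fitted against DMSO baseline.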

[15] = ATG_M_32_CIS: Attagene CIS-FACTORIAL HepG2 Assay for M32 Transcription Factor (Internal Marker) (AID 2282949); details: HepG2 Attagene cis-factorial M32 reporter, mRNA; actives raise or lower the signal;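 also: background control marker of the multiplexed CIS panel rather than a real target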
Procedure, shortened: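 Transient MRTU transfection of HepG2; 24 h compound treatment; TriZol RNA, oligo(dT) RT, reporter PCR, 6-FAM primer extension, HpaI cut, CE. Gain/loss of signal vs DMSO.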

[16] = ATG_M_06_CIS: Attagene CIS-FACTORIAL HepG2 Assay for M06 Transcription Factor (Internal Marker) (AID 2282950); details: HepG2 Attagene CIS-FACTORIAL M06 internal marker reporter; actives raise or lower the signal
Procedure, shortened: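 Fluorescence-labelled RT-PCR products from cis-promoter reporter units, cut with HpaI and resolved by capillary electrophoresis, give the signal. Cells are human HepG2, dosed for 24 h. Serves as background control, fitted relative to DMSO.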

[17] = biological target: Hepatocyte nuclear factor 6 (Homo sapiens) (UniProt Q9UBC0); test: ATG_HNF6_CIS: Attagene CIS-FACTORIAL HepG2 Assay for human Hepatocyte Nuclear Factor 6 (HNF6) (AID 2282952); details: HepG2 Attagene cis-factorial HNF6 reporter transcription; actives raise or lower the signal
Hepatocyte nuclear factor 6 (Homo sapiens), sequence (Q9UBC0 whole entry, looked up): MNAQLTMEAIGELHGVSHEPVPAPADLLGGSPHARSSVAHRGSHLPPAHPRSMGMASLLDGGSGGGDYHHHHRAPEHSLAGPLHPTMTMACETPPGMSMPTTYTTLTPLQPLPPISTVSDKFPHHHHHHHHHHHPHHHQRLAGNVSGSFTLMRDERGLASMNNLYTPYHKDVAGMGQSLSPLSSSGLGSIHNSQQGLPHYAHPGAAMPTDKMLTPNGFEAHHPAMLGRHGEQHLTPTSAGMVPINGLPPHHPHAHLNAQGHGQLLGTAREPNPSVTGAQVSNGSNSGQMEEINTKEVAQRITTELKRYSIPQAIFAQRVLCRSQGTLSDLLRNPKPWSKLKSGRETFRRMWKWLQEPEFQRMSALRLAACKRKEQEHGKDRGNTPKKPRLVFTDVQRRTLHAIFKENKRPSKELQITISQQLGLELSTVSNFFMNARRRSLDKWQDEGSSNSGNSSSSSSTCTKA
Procedure, shortened: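 Activity values derive from bidirectional fitting against DMSO of reporter mRNA levels, measured by capillary electrophoresis of labelled RT-PCR products from HepG2 cells exposed 24 h.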

[18] = ATG_MRE_CIS: Attagene CIS-FACTORIAL HepG2 Assay for human Metal Responsive Element (MRE) (AID 2282954); details: HepG2 MRE cis-reporter transcription, Attagene multiplex; actives raise or lower the signal
Procedure, shortened: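 Readout: capillary electrophoresis of 6-FAM-labelled, HpaI-digested RT-PCR reporter products. System: HepG2 cells carrying transient multiplexed cis reporters, dosed 24 h. Analysis: bidirectional fit, DMSO baseline.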

[19] = ATG_PXRE_CIS: Attagene CIS-FACTORIAL HepG2 Assay for human Pregnane X Receptor Element (PXRE) (AID 2282957); details: HepG2 Attagene CIS-FACTORIAL PXRE reporter, mRNA; actives raise or lower the signal
Procedure, shortened: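 Fluorescent capillary electrophoresis of amplified reporter cDNA gave the signal, collected 24 h after dosing HepG2 cells that held transfected cis-element reporter constructs.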

[20] = ATG_Sox_CIS: Attagene CIS-FACTORIAL HepG2 Assay for human SRY-box transcription factor (SOX) (AID 2282960); details: HepG2 Attagene cis-factorial SOX reporter, mRNA; actives raise or lower the signal
Procedure, shortened: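 Reporter transcripts, measured by RT-PCR and capillary electrophoresis of labelled fragments, report endogenous SOX transcription factor activity. Transiently transfected human HepG2 cells receive chemical for 24 h; changes in either direction are fitted relative to DMSO.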

Question: Which outcome [1] does the source give for `N#CCNCC#N` here?
Answer: inactive

Question: And the outcome [2]?
Answer: inactive

Question: What about the outcome [3] of the same compound?
Answer: inactive

Question: What about the outcome [4] of the same compound?
Answer: inactive

Question: And the outcome [5]?
Answer: inactive

Question: What about the outcome [6] of the same compound?
Answer: inactive

Question: And the outcome [7]?
Answer: inactive

Question: And the outcome [8]?
Answer: inactive

Question: And the outcome [9]?
Answer: inactive

Question: What about the outcome [10] of the same compound?
Answer: inactive

Question: And the outcome [11]?
Answer: inactive

Question: And the outcome [12]?
Answer: inactive

Question: What about the outcome [13] of the same compound?
Answer: inactive

Question: And the outcome [14]?
Answer: inactive

Question: What about the outcome [15] of the same compound?
Answer: inactive

Question: And the outcome [16]?
Answer: inactive

Question: And the outcome [17]?
Answer: inactive

Question: What about the outcome [18] of the same compound?
Answer: inactive

Question: And the outcome [19]?
Answer: inactive

Question: What about the outcome [20] of the same compound?
Answer: inactive

Question: What does the source list for `C[C@]12CC[C@H]3[C@@H](CC[C@@]45O[C@@H]4C(O)=C(C#N)C[C@]35C)[C@@H]1CC[C@@H]2O`?
Answer: outcome [1]: inactive; AC50 [2]: 100 µM (active); outcome [3]: inactive; outcome [4]: inactive; outcome [5]: inactive; outcome [6]: inactive; outcome [7]: inactive; outcome [8]: inactive; outcome [9]: inactive; AC50 [10]: 63.3 µM (active); outcome [11]: inactive; outcome [12]: inactive; outcome [13]: inactive; AC50 [14]: 100 µM (active); outcome [15]: inactive; outcome [16]: inactive; outcome [17]: inactive; AC50 [18]: 62.1 µM (active); AC50 [19]: 27.2 µM (active); outcome [20]: inactive

Question: For `CC(Cc1ccc(C(C)(C)C)cc1)CN1C[C@@H](C)O[C@@H](C)C1` (stereo not given in full), which outcome [1] is on record?
Answer: inactive

Question: And the AC50 [2]?
Answer: 38.6 µM (active)

Question: And the outcome [3]?
Answer: inactive

Question: And the AC50 [4]?
Answer: 40.6 µM (active)

Question: And the outcome [5]?
Answer: inactive

Question: And the AC50 [6]?
Answer: 50.3 µM (active)

Question: What about the outcome [7] of the same compound?
Answer: inactive

Question: And the outcome [8]?
Answer: inactive

Question: And the outcome [9]?
Answer: inactive

Question: And the outcome [10]?
Answer: inactive

Question: And the outcome [11]?
Answer: inactive

Question: What about the outcome [12] of the same compound?
Answer: inactive

Question: And the outcome [13]?
Answer: inactive

Question: And the outcome [14]?
Answer: inactive

Question: And the outcome [15]?
Answer: inactive

Question: What about the outcome [16] of the same compound?
Answer: inactive

Question: And the outcome [17]?
Answer: inactive

Question: And the AC50 [18]?
Answer: 24.2 µM (active)

Question: And the AC50 [19]?
Answer: 4.18 µM (active)

Question: And the AC50 [20]?
Answer: 24.7 µM (active)
